Results filed as inconclusive are left out. A call without a number means that no potency is given here. Calls of active or inactive are those of the source. The call rests on the fitted dose curve; in most records, active means well fitted cell-killing curve with a large enough effect; inconclusive means small, poorly fitted or top-dose-only effect, or effect the other way; inactive means flat fitted curve, though single readings scatter.
test system: C33A; test: Primary qHTS to identify gynecologic anti-cancer compounds using libraries of approved drugs and bioactive compounds (AID 1345084); details: Gynecologic cancer cell panel viability, ATPlite luminescence, 48 h; series mostly up to 57.5 µM; further: nearly all actives have a fitted effect of over 55% in size
Method in brief: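 Cytotoxicity screen measuring ATP content by luciferase luminescence. Each compound is applied at five concentrations for 48 h at 37 C with 5% CO2.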

Row | SMILES | Potency | activity change, negative = cytotoxicity
1 | CC(=O)OCC(=O)O[C@@H]1[C@H]2[C@@H](OC(=O)c3ccccc3)[C@@H](C)C[C@]2(O)[C@H](OC(C)=O)C2(C)[C@H]3CC(C)(C)C(=O)[C@@H]3CC1(OC(C)=O)[C@@H]2OC(C)=O (some centres undefined) | inactive | 
2 | CC1(O)CCC2C(C(=O)O)=COC(OC3OC(CO)C(O)C(O)C3OC(=O)/C=C/c3ccc(O)cc3)C21 (centres undefined) | inactive | 
3 | CC(=O)NC(CCC(=O)O)C(=O)NCCc1ccc(O)cc1 (centres undefined) | inactive | 
4 | COC(=O)C1C(c2ccc(O)cc2)C(C(=O)OC)C1c1ccc(O)cc1 (centres undefined) | inactive | 
5 | C=C(C)C(=O)O[C@H]1C[C@@](C)(OC(C)=O)[C@@]2(O)CC[C@@](C)(O)[C@H](OC(C)=O)[C@@]23OC(=O)C(COC)=C13 | inactive | 
6 | CC1(C)CC(=O)N(CCCCN2CCN(c3ncccn3)CC2)C(=O)C1 | inactive | 
7 | COc1ccc2c(c1)OC[C@]1(O)c3cc4c(cc3O[C@H]21)OCO4 | inactive | 
8 | CC(CCC1(O)OC2CC3C4CCC5CC(O[C@@H]6O[C@H](CO)[C@@H](O)[C@H](O)[C@H]6O[C@@H]6OC[C@@H](O)[C@H](O)[C@H]6O)C(O)CC5(C)C4CCC3(C)C2C1C)CO[C@@H]1O[C@H](CO)[C@@H](O)[C@H](O)[C@H]1O (some centres undefined) |  | 4.8% [at 11.6 µM] (inactive)
9 | COc1cc(CCc2ccccc2)c(C(=O)O)c2c1CC(C(C)(C)O)O2 (centres undefined) | inactive | 
10 | CCCC1=CC2=C(CO1)C(=O)C(C)(OC(=O)c1c(C)cc(OC)cc1O)C(O)C2 (centres undefined) | inactive | 
11 | C[C@@H]1O[C@@H](O[C@@H]2[C@@H](O)[C@H](O[C@@H]3[C@@H](O)[C@@H](O)[C@H](O[C@H]4[C@H](OC(=O)[C@]56CCC(C)(C)C[C@H]5C5=CCC7[C@@]8(C)C[C@H](O)[C@H](O[C@@H]9O[C@@H](C)[C@H](O)[C@@H](O)[C@H]9O)[C@@](C)(CO)C8CC[C@@]7(C)[C@]5(C)C[C@H]6O)O[C@H](C)[C@H](O)[C@@H]4O)O[C@H]3C)OC[C@H]2O)[C@H](O)[C@H](O)[C@H]1O (some centres undefined) |  | 1.27% [at 6.55 µM] (inactive)
12 | CCS(=O)(=O)N1CCC([C@@H](C)n2c(C)c(C(=O)NCc3c(OC)cc(C)[nH]c3=O)c3ccccc32)CC1 | inactive | 
13 | C/C=C1\[C@H](O[C@@H]2O[C@H](CO)[C@@H](O)[C@H](O)[C@H]2O)OC=C(C(=O)OC)[C@H]1CC(=O)OC | inactive | 
14 | O=C(O[C@H]1[C@@H]2C[C@@H]3OC[C@@](O)([C@H]2[C@H](O[C@@H]2O[C@H](CO)[C@@H](O)[C@H](O)[C@H]2O)O3)[C@@H]1O)c1ccccc1 | inactive | 
15 | CC1CCC2C(C)(C)C(O)CCC2(C)C12Cc1c(O)cc3c(c1O2)C(N)=NC3 (centres undefined) | inactive | 
16 | C=CC(C)(C)O[C@@H]1O[C@H](CO[C@@H]2OC[C@](O)(CO)[C@H]2O)[C@@H](O)[C@H](O)[C@H]1O | inactive | 
17 | CCCC(N[C@@H](C)C(=O)N1[C@H](C(=O)O)C[C@@H]2CCCC[C@@H]21)C(=O)OCC (some centres undefined) | inactive | 
18 | O=C(O)c1ccc(CCCc2ccc(OCCc3ccc(F)cc3)cc2)o1 | inactive | 
19 | Cc1[nH]cnc1C1CCN(c2nc3cccc4c3n2CCC4=O)CC1 | inactive | 
20 | C[C@@H]1O[C@@H](O[C@@H]2[C@@H](O)[C@H](O[C@@H]3[C@@H](O)[C@@H](O)[C@H](O[C@H]4[C@H](OC(=O)[C@]56CCC(C)(C)C[C@H]5C5=CCC7[C@@]8(C)C[C@H](O)[C@H](O[C@@H]9O[C@H](C(=O)O)[C@@H](O)[C@H](O)[C@H]9O)[C@@](C)(CO)C8[C@H](O)C[C@@]7(C)[C@]5(C)CC6)OC[C@H](O)[C@@H]4O)O[C@H]3C)OC[C@H]2O)[C@H](O)[C@H](O)[C@H]1O (some centres undefined) |  | -3.84% [at 6.55 µM] (inactive)

Row | SMILES | Potency | activity change, negative = cytotoxicity
21 | CC1(C)CC2C(O)C3=C(CC(C)(O)C2C1)C(=O)OC3O (centres undefined) | inactive | 
22 | CC(C)=CC/C=C(/C)[C@H]1CC[C@]2(C)[C@@H]1[C@H](O)CC1[C@@]3(C)CC[C@H](O)C(C)(C)[C@@H]3[C@@H](O[C@@H]3O[C@H](CO)[C@@H](O)[C@H](O)[C@H]3O[C@@H]3O[C@@H](C)[C@H](O)[C@@H](O)[C@H]3O)C[C@]12C (some centres undefined) | inactive | 
23 | O=C(/C=C/c1ccc(O)cc1)OCC1=C[C@@H](O)[C@@H]2C=CO[C@@H](O[C@@H]3O[C@H](CO)[C@@H](O)[C@H](O)[C@H]3O)[C@H]12 | inactive | 
24 | O=C(O[C@H]1[C@@H]2C=CO[C@@H](O[C@@H]3O[C@H](CO)[C@@H](O)[C@H](O)[C@H]3O)[C@@H]2[C@@]2(CO)O[C@@H]12)c1ccc(O)c(O)c1 | inactive | 
25 | O=C(O)C[C@H]1CCC(=O)[C@@H]1C/C=C\CCOC1OC(CO)C(O)C(O)C1O (some centres undefined) | inactive | 
26 | CC(=O)OC1C(O)C(C)=C(CCC(C)CC(=O)O)C2(C)CCCC(C)(C)C12 (centres undefined) | inactive | 
27 | Cc1ncc([N+](=O)[O-])n1CC(O)CN1CCOCC1 (centres undefined) | inactive | 
28 | COc1cc2c(cc1O)C1(Cc3ccc4c(c3C1=O)OCO4)N(C)CC2 (centres undefined) | inactive | 
29 | COC(=O)[C@H](CC1C=NC=N1)NCC12CC3CC(CC(C3)C1)C2 (some centres undefined) | inactive | 
30 | CCOC(=O)c1ccc(N(C)c2csc(-c3ccccc3)n2)cc1 | inactive | 
31 | C/C1=C\C[C@H](O[C@@H]2O[C@H](CO)[C@@H](O)[C@H](O)[C@H]2O)/C(C)=C/[C@H]2OC(=O)[C@H](C)[C@@H]2CC1 | inactive | 
32 | COc1ccc(C(=O)O[C@H]2CC(C)=CC[C@@]3(C)[C@@H](OC(C)=O)C[C@@](O)(C(C)C)[C@H]23)cc1 | inactive | 
33 | CC/C=C\C[C@H]1C(=O)C=C[C@@H]1CCCCCCCC(=O)O | inactive | 
34 | CC1CC(=O)C2=C(O1)OC1(C)CCC3C(C)(C)C=CC(=O)C3(C)C1C2 (centres undefined) | inactive | 
35 | CC1(CO)CC2C(O)C(=O)C3(CO)CC3(C)C2C1 (centres undefined) | inactive | 
36 | CCn1nnnc1NCc1ccc(C(C)C)cc1 | inactive | 
37 | CCNC(=O)CCC/C=C\C[C@@H]1[C@@H](/C=C/C(O)CCc2ccccc2)[C@@H](O)C[C@@H]1O (some centres undefined) | inactive | 
38 | CN[C@@H]1[C@@H](O)[C@@H](O[C@@H]2[C@@H](O)[C@H](O[C@H]3O[C@H](CN)[C@@H](O)[C@H](O)[C@H]3O)[C@@H](N)C[C@H]2NC(=O)[C@@H](O)CN)OC[C@]1(C)O | inactive | 
39 | CC1(C)OC(=O)C(OCC2CC2)=C1c1ccc(S(C)(=O)=O)cc1 | inactive | 

From PubChem BioAssay (NCATS)
